Results on 37 compounds are retold here after the supplement of paper PMC12067926.

A number with no mark means an inactive call.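 How the source made its calls: active = growth AUC significantly below the DMSO wells by Dunnett test; inactive = the rest.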

The subject of the assay is Sphingomonas 2 (Sphingomonas sp.). The experiment in a line: relative growth (AUC of 72 h growth curve relative to DMSO control, dAUC) (ratio); higher = more growth (less inhibition), active = hit call of the paper. The following applies: 20 µM. A digest of the protocol:
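Cultures grown to carrying capacity in Luria–Bertani medium, drawn from Icelandic stream sediment and Silwood Park soil isolates and whole sediment communities, were diluted 1:100 into 96-well plates with each chemical at 20 µM (1% DMSO) and read at A600 hourly for 72 h. The spline-integrated area under the growth curve, divided by the mean of the DMSO controls, is reported as relative growth (dAUC). Values are means of three biological replicates.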
In the case of `CCOc1cc(Oc2ccc(C(F)(F)F)cc2Cl)ccc1[N+](=O)[O-]`, the relative growth was 1.2.

With `O=C(NC(=O)c1c(F)cccc1F)Nc1ccc(OC(F)(F)C(F)OC(F)(F)F)c(Cl)c1` (configuration not stated), the relative growth was 1.11.

Turning to `Cc1cc(C)nc(Nc2ccccc2)n1`, the relative growth was 0.984.

Regarding `CC(C)NC(=O)N1CC(=O)N(c2cc(Cl)cc(Cl)c2)C1=O`, the relative growth was 0.971.

Turning to `Cc1nnc(-c2ccccc2)c(=O)n1N`, the relative growth is 1.

Consider `CSc1nc(NC(C)C)nc(NC(C)C)n1`, for which the relative growth was 0.989.

Take `C/C(=N\C#N)N(C)Cc1ccc(Cl)nc1`: the relative growth was 1.03.

For the compound `Cc1cccc2sc3nncn3c12`, the relative growth was 0.944.

With `Fc1ccc(Oc2ccnc3cc(Cl)cc(Cl)c23)cc1`, the relative growth was 0.975.

For the compound `COP(N)(=O)SC` (configuration not stated), the relative growth is 0.675.

Consider `COc1cc(OC)nc(NC(=O)NS(=O)(=O)c2ncccc2C(=O)N(C)C)n1`, for which the relative growth is 1.

As for `CC[C@H]1CCC[C@H](O[C@H]2CC[C@H](N(C)C)[C@@H](C)O2)[C@@H](C)C(=O)C2=C[C@@H]3[C@@H](C=C(C)[C@@H]4C[C@@H](O[C@@H]5O[C@@H](C)[C@H](OC)[C@@H](OC)[C@H]5OC)C[C@@H]34)[C@@H]2CC(=O)O1.CC[C@H]1CCC[C@H](O[C@H]2CC[C@H](N(C)C)[C@@H](C)O2)[C@@H](C)C(=O)C2=C[C@H]3[C@@H]4C[C@H](O[C@@H]5O[C@@H](C)[C@H](OC)[C@@H](OC)[C@H]5OC)C[C@H]4C=C[C@H]3C2CC(=O)O1`, the relative growth is 1.

As for `COC(=O)N(C(=O)N1CO[C@@]2(C(=O)OC)Cc3cc(Cl)ccc3C2=N1)c1ccc(OC(F)(F)F)cc1`, the relative growth was 0.861.

Turning to `N#Cc1c[nH]cc1-c1cccc2c1OC(F)(F)O2`, the relative growth is 0.957.

Take `CC(C)N(C(=O)COc1nnc(C(F)(F)F)s1)c1ccc(F)cc1`: the relative growth is 1.09.

For the compound `CC1(C)C(C=C(Cl)Cl)C1C(=O)OC(C#N)c1ccc(F)c(Oc2ccccc2)c1` (configuration not stated), the relative growth is 1.03.

Regarding `Cc1c(COC(=O)[C@@H]2[C@H](/C=C(\Cl)C(F)(F)F)C2(C)C)cccc1-c1ccccc1` (racemic), the relative growth was 1.07.

As to `COc1cc(C)c(C(=O)c2c(OC)ccc(Br)c2C)c(OC)c1OC`, the relative growth is 1.04.

Regarding `CC(C)(C)C(O)(CCc1ccc(Cl)cc1)Cn1cncn1` (configuration not stated), the relative growth is 1.06.

With `CCCC(Cn1cncn1)c1ccc(Cl)cc1Cl` (configuration not stated), the relative growth is 1.03.

Regarding `C[C@@H]1[C@@H](c2ccc(Cl)cc2)SC(=O)N1C(=O)NC1CCCCC1`, the relative growth was 0.987.

Consider `O=C1C2(Cl)C3(Cl)C4(Cl)C(Cl)(Cl)C5(Cl)C3(Cl)C1(Cl)C5(Cl)C24Cl` (configuration not stated), for which the relative growth is 0.382 (active).

As to `OC(Cc1ccccc1Cl)(Cn1nc[nH]c1=S)C1(Cl)CC1` (configuration not stated), the relative growth was 0.981.

For `CC1(C)[C@H](C(=O)O[C@H](C#N)c2cccc(Oc3ccccc3)c2)[C@@H]1C=C(Br)Br`, the relative growth is 1.12.

Consider `N#Cc1c(Cl)c(Cl)c(Cl)c(C#N)c1Cl`, for which the relative growth was 0.0279 (active).

As to `CCOc1ccc(C(C)(C)COCc2cccc(Oc3ccccc3)c2)cc1`, the relative growth is 0.967.

Take `Cc1cc(C(F)(C(F)(F)F)C(F)(F)F)ccc1NC(=O)c1cccc(I)c1C(=O)NC(C)(C)CS(C)(=O)=O`: the relative growth was 0.654 (active).

For `N#Cc1nn(-c2c(Cl)cc(C(F)(F)F)cc2Cl)c(N)c1[S+]([O-])C(F)(F)F` (configuration not stated), the relative growth is 0.983.

Take `CNC(=O)Oc1cccc2ccccc12`: the relative growth was 0.986.

Turning to `CO/N=C(/C(=O)OC)c1ccccc1CO/N=C(\C)c1cccc(C(F)(F)F)c1`, the relative growth was 1.1.

Consider `CC1(C)CON(Cc2ccccc2Cl)C1=O`, for which the relative growth was 1.15.

With `CCCN(CCC)C(=O)SCc1ccccc1`, the relative growth is 1.06.

For the compound `CC[C@H](C)[C@H]1O[C@]2(C=C[C@@H]1C)C[C@@H]1C[C@@H](C/C=C(\C)[C@@H](O[C@H]3C[C@H](OC)[C@@H](O[C@H]4C[C@H](OC)[C@@H](O)[C@H](C)O4)[C@H](C)O3)[C@@H](C)/C=C/C=C3\CO[C@@H]4[C@H](O)C(C)=C[C@@H](C(=O)O1)[C@]34O)O2.CO[C@H]1C[C@H](O[C@H]2[C@H](C)O[C@@H](O[C@@H]3/C(C)=C/C[C@@H]4C[C@@H](C[C@]5(C=C[C@H](C)[C@@H](C(C)C)O5)O4)OC(=O)[C@@H]4C=C(C)[C@@H](O)[C@H]5OC/C(=C\C=C\[C@@H]3C)[C@]54O)C[C@@H]2OC)O[C@@H](C)[C@@H]1O`, the relative growth is 0.717.

With `Nc1c(Cl)c(F)nc(OCC(=O)O)c1Cl`, the relative growth is 1.11.

With `O=C1C=C(N(Cc2ccc(Cl)nc2)CC(F)F)CO1`, the relative growth was 0.914.

`CC1(C)C(C(=O)OC(C#N)c2cccc(Oc3ccccc3)c2)C1(C)C` (configuration not stated): the relative growth is 0.98.

With `COP(=O)(OC)OC=C(Cl)Cl`, the relative growth is 0.823.
